# APE1 inh: APE1 (human) endonuclease inhibition; P27695; recombinant APE1, TAMRA/BHQ-2 abasic DNA cleavage fluorescence; Potency, µM (doses to about 65.8 µM), without a hit: top-dose activity change, negative = inhibition, usual class: inhibitors; 0.35% of 350,000 active;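 also: plate controls were vehicle for no effect and reference inhibitor for full effect; nearly all actives have a fitted effect of over 55% in size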
# Target sequence (P27695 whole entry, looked up): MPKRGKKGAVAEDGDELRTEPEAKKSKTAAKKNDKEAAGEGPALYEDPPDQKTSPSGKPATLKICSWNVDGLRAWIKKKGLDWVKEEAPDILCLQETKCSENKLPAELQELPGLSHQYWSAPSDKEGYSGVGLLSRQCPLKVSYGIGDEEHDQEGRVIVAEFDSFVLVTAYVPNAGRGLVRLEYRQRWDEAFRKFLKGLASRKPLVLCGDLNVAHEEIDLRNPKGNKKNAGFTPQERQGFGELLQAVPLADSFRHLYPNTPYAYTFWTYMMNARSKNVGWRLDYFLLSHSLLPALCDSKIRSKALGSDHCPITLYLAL
#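 Compound pre-exposure to 0.75 nM APE1, 15 min at ambient temperature. Reaction initiated with 50 nM TAMRA/BHQ-2 THF substrate, read immediately in kinetic mode, 525 nm excitation, 598 nm emission.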
# PKM2 act: activators of human pyruvate kinase M2. P14618. purified PKM2, Kinase-Glo ATP luminescence, activation; response scale: 0% is enzyme alone, no compound. Potency, µM (titrated, usually from 57.5 µM), for the others: top-dose activation, hits mostly activators. 0.34% of 260,000 active; also: nearly all actives have a fitted effect of over 55% in size
#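 ATP formation by purified human PK-M2, quantified via coupled luciferase luminescence after 1 h at room temperature with 0.1 mM ADP and 0.5 mM PEP final.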
# BLM helicase inh: Bloom syndrome helicase (human) inhibition. P54132. recombinant BLM DNA unwinding, fluorescence dequenching. Potency, µM (titrated, usually from 56.1 µM), for inactives: top-dose activity change, negative = inhibition, hits mostly inhibitors. 0.2% of 350,000 active. AID 2528;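 also: plate controls were vehicle for no effect and no enzyme for full effect; nearly all actives have a fitted effect of over 35% in size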
# JMJD2E inh: inhibitors of human JMJD2E histone demethylase. B2RXH2. JMJD2E catalytic domain, FDH-coupled NADH fluorescence (FDH is formaldehyde dehydrogenase). Potency, µM (top dose mostly 57.1 µM), without a hit: at the top dose activity change, negative = inhibition, hits mostly inhibitors. 1.6% of 230,000 active; active = well fitted inhibition curve with a large enough effect, not every such curve was filed as active; inconclusive = small, poorly fitted or top-dose-only effect, or another doubt; inactive = no such curve, though single readings can be large or run the other way;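 also: 0% = wells with enzyme and -100% = buffer wells without enzyme; nearly all actives have a fitted effect of over 50% in size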
# Target sequence (B2RXH2 1-337 limits assumed): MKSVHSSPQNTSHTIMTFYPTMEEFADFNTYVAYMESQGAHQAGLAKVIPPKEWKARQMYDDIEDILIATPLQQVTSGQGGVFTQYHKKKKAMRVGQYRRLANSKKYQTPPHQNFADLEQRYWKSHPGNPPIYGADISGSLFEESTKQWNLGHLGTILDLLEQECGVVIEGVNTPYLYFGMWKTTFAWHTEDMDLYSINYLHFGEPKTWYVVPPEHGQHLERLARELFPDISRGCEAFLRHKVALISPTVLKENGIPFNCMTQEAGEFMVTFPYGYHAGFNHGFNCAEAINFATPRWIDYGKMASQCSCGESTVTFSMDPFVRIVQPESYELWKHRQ
# RECQ1 helicase: inhibitors of human RECQ1 DNA helicase; Potency, µM (top dose mostly 57.3 µM), for the others: at the highest dose activity, negative = inhibition, hits mostly inhibitors; RECQ1 DNA unwinding, red fluorescence kinetic read; 0.54% of 240,000 active;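 also: plate controls were vehicle for no effect and no enzyme for full effect; nearly all actives have a fitted effect of over 30% in size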
#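 50 nM RECQ1T1 preincubated 15 min with compound in Tris pH 8.0 buffer with MgCl2, DTT, Tween-20 and 2.5 ug/ml poly(dI-dC); started with 200 nM TAMRA/BHQ-2 forked duplex and 2 mM ATP. Unwinding read as fluorescence (525/598 nm), two reads 2 h apart.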
# * hit, by the source's call; i = inactive; u = inconclusive; x = not tested or not shown; ! = a repeat was not active; [ ] = another dose, or the depositor's remark. The sample as a whole holds a higher share of hits than the screen did. Unless noted, calls follow the shape of the dose curve; as a rule, active = well fitted curve in the direction sought with a large enough effect; inconclusive = small, poorly fitted or top-dose-only effect, or another doubt; inactive = no such curve, though single readings can be large; an effect the other way counts as inactive or inconclusive. Unless noted, % is scaled to controls: 0 for no effect and ±100 for the full control effect; potency is read from the fitted curve at half-maximal effect.
SMILES,APE1 inh,PKM2 act,BLM helicase inh,JMJD2E inh,RECQ1 helicase
N#CC(=C(\N)Sc1ccccc1N)/C(C#N)=C(/N)Sc1ccccc1N,-4.6%,x,x,-5.8%,-10.8%
CCc1n(CC(O)COCC2CC=CCC2)c2ccccc2[n+]1C (stereo not drawn),3.3%,-5.8%,4.8%,11.2µM*,-2.5%
C=C(NC(=O)C(=C)NC(=O)c1csc(C2=N[C@@H]3c4csc(n4)[C@H]4NC(=O)c5csc(n5)[C@H]([C@](C)(O)[C@@H](C)O)NC(=O)[C@H]5CSC(=N5)C(=CC)NC(=O)C([C@@H](C)O)NC(=O)c5csc(n5)[C@]3(CC2)NC(=O)[C@H](C)NC(=O)C(=C)NC(=O)[C@H](C)NC(=O)C([C@@H](C)CC)NC2C=Cc3c([C@H](C)O)cc(nc3C2O)C(=O)O[C@@H]4C)n1)C(N)=O (stereo partly drawn),5.1%[21 µM],x,x,x,x
NCCCC[C@H](NC(=O)[C@@H]1CCCN1C(=O)[C@H](CO)NC(=O)[C@H](CC(=O)O)NC(=O)CNC(=O)[C@H](CCCN=C(N)N)NC(=O)CN)C(=O)O,-4.0%,x,0.8%,x,-10.9%
C1CCCNCC1,2.6%,x,x,x,-1.1%
COc1ccc(CCC(=O)O)c(O)c1,15.8µM*,5.5%,-6.9%,-18.4%,i
COC(=O)N/N=C/c1cc(Br)ccc1O,-0.4%,-0.1%,-7.3%,u,i
COc1ccc(NC(=O)CN(C)S(=O)(=O)c2ccc(Cl)cc2)c([N+](=O)[O-])c1,-2.2%,0.7%,0.8%,4.3%,i
COc1cc(NS(=O)(=O)c2cc3c(cc2C)NC(=O)CO3)cc(OC)c1,9.4%,7.08µM*,-1.2%,x,x
O=[n+]1ccn([O-])c2ccccc21,x,x,-1.0%,x,x
Cn1c(=O)c(Nc2ccc(Cl)cc2)c2c3c(cccc31)C(=O)c1ccccc1-2,50.7%,-3.0%,-15.7%,-3.5%,28.2µM*
CC(=O)c1ccsc1-c1c(C)cc2oc(=O)cc(-c3ccccc3)c2c1C,8.9%,x,-8.8%[75.6 µM],x,22.4µM*
S=c1[nH]nc(Nc2cccc3ccccc23)s1,-3.0%,-6.7%,-0.3%,25.1µM*,-5.0%
CCO[C@H]1OC(C(=O)N2CCN(Cc3ccc4c(c3)OCO4)CC2)=C[C@@H](c2csc3ccccc23)[C@@H]1CCCO,-1.9%,-0.9%,-10.3%,-0.7%,-17.0%
Cc1ccc(S(=O)(=O)/N=c2\ccc(Cl)cn2C(F)F)cc1,-5.4%,25.1µM*,1.0%,-6.6%,-5.7%
O=C(N=Nc1c(O)[nH]c2ccc([N+](=O)[O-])cc12)c1ccccc1[N+](=O)[O-],1.0%,3.4%,-14.8%,-2.7%,-5.0%
CC(C)(C)N1C(=O)[C@H]2[C@H]3[C@H](O)[C@H](O)C/C(=N/OC[C@@H](O)COCc4ccco4)[C@@H]3CC[C@@H]2C1=O,9.2%[12.4 µM],x,-0.4%[12.4 µM],x,i[11.5 µM]
C/C(=N\NC(=O)c1cc(-c2cccc([N+](=O)[O-])c2)n[nH]1)c1ccccc1O,-1.9%,-6.4%,u,25.1µM*,-0.7%
COC(=O)C1=CO[C@@H](C)[C@H]2CN3CCc4c([nH]c5ccccc45)[C@@H]3C[C@H]12,-5.0%,x,-10.1%[21.4 µM],12.6µM*!,-4.5%[25.9 µM]
Cc1ccc(C(=O)N/N=C/c2ccc3c(c2)OCO3)o1,0.6%,-39.0%,-2.1%,u,1.6%
CCOc1ccc(/C=C2/SC(=S)N(C(C(=O)O)c3ccccc3)C2=O)cc1OCC (stereo not drawn),3.0%,-3.9%,-6.7%,u,22.4µM*
OC1(C#CCN2CCOCC2)CCCCC1,5.9%,7.9%,3.2%,-6.4%,-2.9%
O=C(CSc1ncn[nH]1)c1cccc([N+](=O)[O-])c1,-4.6%,-1.3%,3.5%,7.94µM*,-2.9%
Cc1cc(C)c(NC(=O)c2sc3nc(C)cc(C)c3c2NC(=O)c2ccccc2)c(C)c1,x,x,-4.8%,x,x
CCOC(=O)c1c(CSC(=N)N)n(C)c2cc(Br)c(OC(C)=O)cc12,-4.1%,15.8µM*,-5.1%,3.6%,i
SMILES,APE1 inh,PKM2 act,BLM helicase inh,JMJD2E inh,RECQ1 helicase
NS(=O)(=O)c1ccc(N=Nc2c[nH]c(=O)c(O)c2)cc1,u,-30.6%,-14.9%,31.6µM*,-17.6%
O=C(Nc1nc(-c2cccs2)c(-c2ccccc2)s1)c1ccco1,u,0.9%,-20.6%,u,-4.5%
Nc1ccccc1Nc1cc(-c2ccccc2)[nH]n1,-1.5%,-2.9%,-4.7%,20µM*,-5.7%
O=c1c(-c2cccs2)nc2cnc(N3CCNCC3)nc2n1C1CC1,-4.5%,x,-6.4%,x,-4.3%
COc1cccc(/C=N\NC(=O)Cn2nnc3ccccc32)c1O,-1.6%,1.9%,-4.9%,28.2µM*,19.2%
CCC[C@@H]1C[C@@]1(CCC)C(NP(=O)(c1ccccc1)c1ccccc1)c1ccc(Cl)cc1 (stereo partly drawn),-5.2%,-2.1%,-11.2%,25.1µM*,i
C[C@H](NC(=O)CNC(=O)[C@@H](NC(=O)[C@H](Cc1ccccc1)NC(=O)CNC(=O)CNC(=O)[C@@H](N)Cc1ccccc1)[C@@H](C)O)C(=O)N[C@@H](CCCN=C(N)N)C(=O)N[C@@H](CCCCN)C(=O)N[C@@H](CO)C(=O)N[C@@H](C)C(=O)N[C@@H](CCCN=C(N)N)C(=O)N[C@@H](CCCCN)C(N)=O,-1.5%,x,23.7%,x,9.8%
O=C(NCc1cccnc1)c1cc(-c2ccco2)on1,-1.7%,22.4µM*,-1.8%,u,-16.4%
CCSC[C@H](NC(=O)[C@H](C)N)C(=O)N[C@@H](CC(=O)O)C(=O)N[C@H](C(=O)N[C@@H](C)C(=O)N[C@H](C(=O)N[C@@H](CSCC)C(=O)N[C@H](C(=O)N[C@H](C(=O)N[C@@H](Cc1cnc[nH]1)C(=O)N[C@@H](CCCNC(=N)N)C(=O)N[C@@H](CC(C)C)C(=O)N[C@@H](C)C(=O)NCC(=O)N[C@@H](CC(C)C)C(=O)N[C@@H](CC(C)C)C(=O)N[C@@H](CO)C(=O)N[C@@H](CCCNC(=N)N)C(=O)N[C@@H](CO)C(=O)NCC(=O)NCC(=O)N[C@H](C(=O)N[C@H](C(=O)N[C@@H](CCCCN)C(=O)N[C@@H](CC(N)=O)C(=O)N[C@@H](CC(N)=O)C(=O)N[C@@H](Cc1ccccc1)C(=O)N[C@H](C(=O)N1CCC[C@H]1C(=O)N[C@H](C(=O)N[C@@H](CC(N)=O)C(=O)N[C@H](C(=O)NCC(=O)N[C@@H](CO)C(=O)N[C@@H](CCCCN)C(=O)N[C@@H](C)C(=O)N[C@@H](Cc1ccccc1)C(N)=O)C(C)C)[C@@H](C)O)C(C)C)C(C)C)C(C)C)[C@@H](C)O)C(C)C)[C@@H](C)O)[C@@H](C)O,-0.5%,x,1.2%,x,-10.3%
COC(=O)[C@@H]1OC(c2ccccc2)O[C@H]1C(=O)OC,-6.7%,x,3.1%,x,-12.6%

# Source: PubChem
